Screening results as filed in PubChem BioAssay.
Shown are actives, neighbours in structure and some others; about 4.3% of the full set was active somewhere.
ADAM10 inh: inhibitors of human ADAM10; O14672; recombinant ADAM10, EDANS/DABCYL FRET peptide cleavage, 3 h; inhibition, % at 7 µM; actives 0.62% (n = 370,000); AID 720582;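 active = inhibition above a per-campaign cutoff equal to the mean of compounds falling between control-based bounds plus 3 SD, cut at about 20% in these data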;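 note: 0% = DMSO wells while the 100% control is not disclosed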
NR3A LBD binder: modulators (binders) of human NR3A ligand-binding domain; Tm shift relative to glycine control, % at 25 µM; actives 2.5% (n = 340,000); NR3A LBD differential scanning fluorimetry, Tm shift; 0% = protein alone, 100% = glycine-bound protein;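 active = melting temperature shift of at least 10% of the positive control shift, at one fixed dose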
ADAM17 inh: ADAM17 inhibition, QFRET primary screen | P78536 | actives 0.83% (n = 370,000) | recombinant ADAM17, EDANS/DABCYL FRET peptide cleavage | inhibition, % at 6.95 µM;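 active = inhibition above the mean of compounds lying between control limits plus 3 SD, set per campaign, cut at about 8.5% in these data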;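 note: 0% = DMSO-only wells as the low control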
HGIII-sPLA2 inh: Inhibits HGIII-sPLA2 liposome hydrolysis, primary screen; Q9NZ20; QFRET BODIPY PC-A2 liposome hydrolysis, fluorescence; inhibition, % at 12.2 µM; actives 0.56% (n = 370,000); AID 743126;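 active = inhibition above mean plus 3 SD of compounds lying within the high and low control bounds, cut at about 19% in these data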;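 note: 0% = median of test compound wells and 100% = no enzyme DMSO wells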
FAS TE block: inhibitors of human fatty acid synthase thioesterase domain | P49327 | recombinant FAS-TE, OMFH fluorogenic substrate, fluorescence endpoint | inhibition, % at 15 µM | actives 0.67% (n = 360,000) | AID 602261;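 active = compounds whose normalised, plate-corrected inhibition of enzyme fluorescence in the single-dose primary screen is 50% or more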;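 note: 0% = DMSO with enzyme and 100% = substrate without enzyme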
Target sequence (P49327 whole entry, looked up, the tested form may be a part): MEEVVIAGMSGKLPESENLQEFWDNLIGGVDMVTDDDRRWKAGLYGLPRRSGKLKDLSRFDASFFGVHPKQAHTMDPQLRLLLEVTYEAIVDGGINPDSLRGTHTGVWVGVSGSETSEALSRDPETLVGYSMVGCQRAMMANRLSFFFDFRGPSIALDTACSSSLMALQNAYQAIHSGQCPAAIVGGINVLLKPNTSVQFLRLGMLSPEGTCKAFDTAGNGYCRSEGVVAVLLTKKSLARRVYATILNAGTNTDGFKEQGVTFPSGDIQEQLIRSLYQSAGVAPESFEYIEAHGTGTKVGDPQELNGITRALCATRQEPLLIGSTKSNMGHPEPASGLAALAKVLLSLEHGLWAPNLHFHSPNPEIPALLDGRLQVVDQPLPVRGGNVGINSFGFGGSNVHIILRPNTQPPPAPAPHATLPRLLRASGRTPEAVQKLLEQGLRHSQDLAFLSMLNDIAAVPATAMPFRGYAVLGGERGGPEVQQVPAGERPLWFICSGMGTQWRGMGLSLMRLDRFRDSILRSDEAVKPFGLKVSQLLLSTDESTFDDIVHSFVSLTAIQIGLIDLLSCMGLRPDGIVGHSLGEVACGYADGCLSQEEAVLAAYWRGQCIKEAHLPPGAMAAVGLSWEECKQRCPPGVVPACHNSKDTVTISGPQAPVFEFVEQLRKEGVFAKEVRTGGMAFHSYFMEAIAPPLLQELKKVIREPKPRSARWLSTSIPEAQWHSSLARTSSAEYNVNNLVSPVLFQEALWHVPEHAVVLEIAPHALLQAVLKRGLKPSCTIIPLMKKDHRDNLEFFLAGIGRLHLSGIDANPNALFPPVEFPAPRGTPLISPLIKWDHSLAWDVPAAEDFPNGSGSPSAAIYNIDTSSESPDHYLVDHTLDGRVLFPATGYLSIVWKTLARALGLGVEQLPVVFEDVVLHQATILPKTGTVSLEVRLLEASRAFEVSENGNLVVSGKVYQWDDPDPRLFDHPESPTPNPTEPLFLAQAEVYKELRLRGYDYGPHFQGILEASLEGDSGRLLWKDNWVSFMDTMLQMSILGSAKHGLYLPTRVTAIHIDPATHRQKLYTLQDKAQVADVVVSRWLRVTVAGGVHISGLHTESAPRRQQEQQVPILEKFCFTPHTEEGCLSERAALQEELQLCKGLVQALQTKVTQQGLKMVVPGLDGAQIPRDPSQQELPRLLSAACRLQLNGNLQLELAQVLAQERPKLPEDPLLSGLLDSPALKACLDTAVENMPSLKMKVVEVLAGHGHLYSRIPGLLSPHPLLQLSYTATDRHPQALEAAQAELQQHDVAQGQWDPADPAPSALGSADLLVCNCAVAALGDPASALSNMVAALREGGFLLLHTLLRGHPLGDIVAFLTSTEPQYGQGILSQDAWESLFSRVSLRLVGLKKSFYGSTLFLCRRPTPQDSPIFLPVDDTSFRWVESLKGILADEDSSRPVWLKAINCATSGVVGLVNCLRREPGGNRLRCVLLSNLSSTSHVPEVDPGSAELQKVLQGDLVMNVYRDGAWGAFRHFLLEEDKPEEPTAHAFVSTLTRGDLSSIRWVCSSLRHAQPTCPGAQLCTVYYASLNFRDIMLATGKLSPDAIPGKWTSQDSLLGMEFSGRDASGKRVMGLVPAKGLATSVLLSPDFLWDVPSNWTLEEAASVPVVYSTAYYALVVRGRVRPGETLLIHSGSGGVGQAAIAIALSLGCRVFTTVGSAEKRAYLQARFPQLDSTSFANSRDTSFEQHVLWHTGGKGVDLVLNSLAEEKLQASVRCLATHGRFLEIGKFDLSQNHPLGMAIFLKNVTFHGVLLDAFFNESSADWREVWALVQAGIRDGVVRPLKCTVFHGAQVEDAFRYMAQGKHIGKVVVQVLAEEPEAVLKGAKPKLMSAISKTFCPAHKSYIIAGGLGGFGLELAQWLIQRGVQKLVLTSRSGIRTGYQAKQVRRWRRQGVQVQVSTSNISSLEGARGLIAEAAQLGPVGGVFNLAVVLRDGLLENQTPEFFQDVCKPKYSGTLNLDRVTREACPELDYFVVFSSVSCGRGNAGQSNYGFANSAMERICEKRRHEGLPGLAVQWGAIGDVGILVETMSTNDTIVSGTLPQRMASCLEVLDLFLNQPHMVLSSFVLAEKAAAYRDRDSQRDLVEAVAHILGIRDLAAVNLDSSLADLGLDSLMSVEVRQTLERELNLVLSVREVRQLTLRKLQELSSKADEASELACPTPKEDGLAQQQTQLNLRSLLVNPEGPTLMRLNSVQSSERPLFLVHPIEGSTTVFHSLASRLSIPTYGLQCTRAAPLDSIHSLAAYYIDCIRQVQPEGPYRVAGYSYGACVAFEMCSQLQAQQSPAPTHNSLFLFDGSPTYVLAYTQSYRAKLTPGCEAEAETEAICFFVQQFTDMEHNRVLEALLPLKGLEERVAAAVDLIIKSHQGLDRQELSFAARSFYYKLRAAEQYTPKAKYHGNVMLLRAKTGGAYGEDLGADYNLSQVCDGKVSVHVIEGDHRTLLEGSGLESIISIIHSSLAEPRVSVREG
FAS-TE inh conf: FAS thioesterase (human) inhibition, confirmation | shares compounds with FAS TE block | actives 45% (n = 2,300) | inhibition, % at 15 µM | recombinant FAS-TE, OMFH fluorogenic substrate, fluorescence;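 active = compounds inhibiting the enzyme by at least 50% at 15 µM in any one of the replicates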;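 note: 0% = enzyme with DMSO only and 100% = wells lacking enzyme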
Starred values were filed as active, the others as inactive; x = no result shown.

SMILES | ADAM10 inh | NR3A LBD binder | ADAM17 inh | HGIII-sPLA2 inh | FAS TE block | FAS-TE inh conf
O=C(/C=C/c1cccc([N+](=O)[O-])c1)NCCSCc1ccc(Cl)cc1Cl | -1 | -23 | -4 | -2 | 59* | 58*
CC[C@@]12C(=O)N(c3cccc(Br)c3)C(=O)N1[C@H](c1ccc(Cl)cc1)[C@@H]1C(=O)N(C3CCCCC3)C(=O)[C@@H]12 | 4 | -9 | 0 | -12 | 87* | 19
COP(=O)(O)C(COCCC(CC(C)C)NC(=O)OCc1ccccc1[N+](=O)[O-])NC(=O)OCc1ccccc1 (configuration not stated) | -6 | x | -7 | -8 | x | x
CCOc1cc(N2CCOCC2)c(OCC)cc1NC(=O)CN1C(=O)NC2(CCCCCCC2)C1=O | 5 | -1 | -3 | 1 | 2 | x
CCn1c(=N)c(S(=O)(=O)c2ccccc2)cc2c(=O)n3ccccc3nc21 | -161 | 3 | -57 | -2 | 55* | 35
CC(NC(=O)COC(=O)c1cc([N+](=O)[O-])ccc1N1CCOCC1)c1ccc(F)cc1 (configuration not stated) | 3 | -4 | 1 | 3 | 82* | 84*
Cc1ccc(-n2c(SCC(=O)c3ccc(-c4ccccc4)cc3)nnc2-c2ccc(C(C)(C)C)cc2)cc1 | -1 | x | 2 | 4 | x | x
COc1cccc(/C=C2\CC3(OC(=O)c4ccc(Cl)cc4)CCCN2C3)c1 (configuration not stated) | 9 | x | 5 | -13 | x | x
C[C@@H]1CN([C@@H](C)CO)C(=O)c2cc(NC(=O)C3CCCCC3)ccc2O[C@@H](C)CCCCO[C@H]1CN(C)S(=O)(=O)c1ccc(Cl)cc1 | 16 | x | 7 | -17 | 81* | 8
Cc1cc(=O)n2[nH]c(SCc3c(F)cccc3Cl)nc2n1 | 5 | 1 | 1 | -5 | -5 | x
CCc1ccc(NC(=O)COc2ccc(F)cc2C(=O)c2cnn(-c3ccccc3)c2)cc1 | -8 | -3 | -7 | 3 | 53* | 0
CC(Oc1cccc([N+](=O)[O-])c1)C(=O)NCCC1=CCCCC1 (configuration not stated) | -2 | 2 | -2 | 4 | 72* | 38
Cc1ccc2c(c1)[C@H]1[C@H](CO2)[C@H](c2ccccc2)[C@]2(C)C(=O)Nc3ccc(Br)cc3C(=O)N12 | 20 | -2 | 9 | -1 | 96* | 26
Cc1ccc(S(=O)(=O)N2[C@@H](c3ccc(C(C)(C)C)cc3)C(C(=O)O)=CC[C@H]2c2ccc(Cl)cc2)cc1 | 10 | 0 | 6 | -31 | 55* | 49*
Cc1ccc(S(=O)(=O)N2CCN(C(=O)COC(=O)c3cc([N+](=O)[O-])ccc3NCCO)CC2)c(C)c1 | -5 | -7 | -2 | -6 | 71* | 74*
O=C(NCc1c(F)cccc1F)C1CCCN(c2ncccn2)C1 (configuration not stated) | -37 | x | -13 | 16 | x | x
CCCCCCCCN1C(=O)[C@@H](CC(=O)NCC2CCCCC2)C[C@@]2(C(=O)OC)C1=C[C@H](C1CCCC1)O[C@@H]2C | 3 | x | -1 | -5 | x | x
O=C(NCCN1C(=O)S/C(=C\c2ccc(Cl)c([N+](=O)[O-])c2)C1=O)C1=COCCO1 | 5 | 1 | 1 | -17 | 52* | 41
COC(=O)c1ccccc1NC(=S)NC(=O)COc1ccc(C(C)C)cc1 | -7 | -6 | -4 | 12 | -3 | x
Cc1noc(NS(=O)(=O)c2ccc(NC(=O)/C=C/c3ccc(C(C)C)cc3)cc2)c1C | 3 | 2 | 4 | -62 | 2 | x
Cc1cc(C)c2nc(NC(=O)c3cccc(S(=O)(=O)N4CCc5ccccc54)c3)sc2c1 | -7 | 10* | -1 | -10 | 70* | 8
COc1ccc2c(c1)CCCN2C(=O)C1CCCN(S(=O)(=O)c2ccc(C)c(C)c2)C1 (configuration not stated) | -2 | x | 7 | -2 | x | x
O=C(Nc1nc(-c2ccccc2)cs1)C1CCCN(S(=O)(=O)c2cccc([N+](=O)[O-])c2)C1 (configuration not stated) | -2 | -12 | -2 | 0 | 32 | x
N#Cc1ccc2nc(-c3ccc(CN4CCC5(CC4)CNc4ccccc45)cc3)c(-c3ccccc3)nc2c1 | -16 | x | 4 | 10 | x | x
COc1ccc(-c2c(C#N)c(SCc3c(C)noc3C)nc3c2C(=O)CC(C)(C)C3)cc1 | 6 | 0 | -2 | 2 | 33 | x
SMILES | ADAM10 inh | NR3A LBD binder | ADAM17 inh | HGIII-sPLA2 inh | FAS TE block | FAS-TE inh conf
COC[C@H]1CCCN1c1cccc2c1S(=O)(=O)N1CC[C@@H](C1)O2 | 1 | x | -7 | -3 | x | x
Cc1ccc(CNC(=O)c2ccc(N3CCC4(CC3)CC(c3ccccc3)=NO4)c(NC(=O)c3c(Cl)cccc3Cl)c2)cc1 | 8 | 1 | 3 | 6 | 63* | 21
Cc1cc(Cl)ccc1OC(C)C(=O)Nc1ccc([N+](=O)[O-])cn1 (configuration not stated) | 7 | -2 | 1 | 10 | 52* | 22
CCO[C@@H]1OC(C(=O)N2CCOCC2)=C[C@H](c2cn(C(C)=O)c3ccccc23)[C@H]1CCCO | 1 | -3 | -2 | 3 | -1 | x
CC1(C)CC2CC(C)(CN2S(=O)(=O)c2ccc(C(=O)Nc3ccc(S(=O)(=O)N4CCOCC4)cc3)cc2)C1 (configuration not stated) | 8 | 6 | 8 | -17 | 58* | 25
Cc1nc(NC(=O)C2CC2)sc1C(=O)Nc1cccc(Cl)c1 | -5 | -10 | 0 | -5 | 10 | x
O=S1(=O)c2ccc(N3CC[C@@H](O)C3)cc2O[C@H]2CCN1C2 | -13 | x | -6 | 16 | x | x
CS(=O)(=O)Nc1ccc(C(=O)NCCSC2CCCCC2)cc1 | x | -5 | x | x | -3 | x
O=C(CSc1nc2ccccc2[nH]1)NN=Cc1c(F)cccc1Cl | 3 | x | 0 | -9 | x | x
O=C(c1ccc(Cl)cc1)[C@@H]1[C@@H]2C(=O)N(c3ccc(Cl)cc3)C(=O)[C@@H]2C2c3ccccc3C=NN21 (some centres not stated) | 1 | 0 | -1 | 8 | 69* | 10
Nc1nnc(SCC(=O)Nc2cccc(S(=O)(=O)N3CCCCC3)c2)s1 | 0 | 0 | 2 | -4 | -3 | x
COc1ccc(/C=N/NC(=O)c2ccc(CN3c4cccc5cccc(c45)S3(=O)=O)cc2)cc1 | -306 | 22* | -66 | 0 | 79* | 10
COC(=O)N1C[C@H](OCc2cn(-c3cc(Cl)cc(Cl)c3)nn2)[C@H](OCc2cn(-c3cc(Cl)cc(Cl)c3)nn2)C[C@@H]1c1ccccc1Br | 1 | x | -1 | -2 | x | x
CC(=O)N(C1=C(Cl)C(=O)c2ccccc2C1=O)C1CCCCC1 | -9 | -5 | -2 | -11 | 80* | 71*
O=[N+]([O-])c1ccc(N2CCN(S(=O)(=O)c3ccc4ccccc4c3)CC2)cc1NCC1CCCO1 (configuration not stated) | 3 | -1 | 2 | 0 | 51* | 2
O=C(Nc1ccccc1Cl)c1cccs1 | -4 | 1 | -1 | -5 | 4 | x
CC(C)(C)c1ccc(/C=N/Nc2ccc(C(=O)O)cc2)cc1 | 1 | -5 | 0 | -41 | 64* | 77*
